Source: PMC4336329 (PLoS ONE, 2015)
Screen size: about 310,000 compounds; about 14,000 (4.5%) showed an effect of 50% or more. Effects have a minus sign here. The full list was thinned out, with strong results kept by preference.

target: human ether-à-go-go-related gene (hERG) potassium channel (human, UniProt Q12809); experiment: primary screen, population patch clamp on CHO cells stably expressing hERG; higher = less effect of the substance
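Further: peak tail current of the secondary pulse compared with the same well before compound.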

human ether-à-go-go-related gene (hERG) potassium channel, sequence (Q12809 whole entry, looked up): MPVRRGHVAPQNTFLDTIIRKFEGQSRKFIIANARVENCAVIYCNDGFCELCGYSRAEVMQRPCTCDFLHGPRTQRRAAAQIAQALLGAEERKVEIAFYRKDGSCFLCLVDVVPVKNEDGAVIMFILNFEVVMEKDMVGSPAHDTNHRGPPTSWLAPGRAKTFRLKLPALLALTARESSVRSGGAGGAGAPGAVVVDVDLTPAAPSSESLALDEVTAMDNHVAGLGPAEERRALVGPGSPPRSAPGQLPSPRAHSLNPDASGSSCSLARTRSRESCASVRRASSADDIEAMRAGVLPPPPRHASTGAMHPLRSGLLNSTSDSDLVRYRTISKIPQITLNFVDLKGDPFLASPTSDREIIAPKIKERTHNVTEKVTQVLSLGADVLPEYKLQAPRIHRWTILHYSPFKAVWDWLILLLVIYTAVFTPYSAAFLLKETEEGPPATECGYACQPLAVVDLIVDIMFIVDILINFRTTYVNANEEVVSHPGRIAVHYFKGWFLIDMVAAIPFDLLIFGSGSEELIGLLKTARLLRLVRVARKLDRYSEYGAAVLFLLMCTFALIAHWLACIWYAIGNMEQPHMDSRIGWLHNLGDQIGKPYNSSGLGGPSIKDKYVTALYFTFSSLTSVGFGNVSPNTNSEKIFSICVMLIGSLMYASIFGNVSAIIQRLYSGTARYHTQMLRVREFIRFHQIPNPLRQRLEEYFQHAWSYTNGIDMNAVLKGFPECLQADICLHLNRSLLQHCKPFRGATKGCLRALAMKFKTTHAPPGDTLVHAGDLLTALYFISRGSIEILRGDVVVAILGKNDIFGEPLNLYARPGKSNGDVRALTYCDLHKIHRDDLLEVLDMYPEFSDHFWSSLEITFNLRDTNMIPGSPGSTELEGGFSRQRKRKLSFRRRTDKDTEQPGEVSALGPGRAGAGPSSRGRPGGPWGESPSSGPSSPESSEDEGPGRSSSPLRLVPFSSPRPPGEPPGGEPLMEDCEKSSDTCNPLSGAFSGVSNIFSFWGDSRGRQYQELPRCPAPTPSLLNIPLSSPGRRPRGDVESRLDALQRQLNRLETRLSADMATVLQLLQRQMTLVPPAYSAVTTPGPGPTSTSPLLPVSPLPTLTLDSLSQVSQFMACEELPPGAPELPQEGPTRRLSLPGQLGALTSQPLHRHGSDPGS

| SMILES | hERG current change (%, negative = inhibition) at 10uM [%] |
| --- | --- |
| CSc1cccc(CN2CCC(Oc3ccc(C(=O)N4CCCCC4)cc3)CC2)c1 | -25.2 |
| Nc1ccc(C(=O)NC23CC4CC(CC(C4)C2)C3)cc1 | 16.3 |
| C/C=C(\C)C(=O)NCCN1C2=NC[C@H](C(C)C)N2C[C@H]1Cc1ccc(O)cc1 | 23.1 |
| COc1ccc2c(c1)C(c1ccccc1)=NNC(c1ccco1)=N2 | -15.7 |
| CN(CCCC1CCCC1)C(=O)CCc1nnc(-c2ccccc2)o1 | -22.7 |
| CCOc1ccccc1CN1CCN(C2CCSCC2)CC1CCO (stereo not drawn) | -25.9 |
| O=C(/C=C/c1ccc(F)cc1)Nc1ccc(S(=O)(=O)N2CCOCC2)cc1 | 9 |
| O=C(CN1CCCC1)Nc1ccc(S(=O)(=O)N2CCCCC2)cc1 | 4.2 |
| O=C(c1ccc(-n2cncn2)c([N+](=O)[O-])c1)N1CCN(S(=O)(=O)c2c(F)cccc2F)CC1 | -56.8 |
| COc1ccc(Cl)cc1NC(=O)CSc1nc2sccc2c(=O)[nH]1 | 25.2 |
| COc1ccc(Cl)cc1NC(=O)CN1CCC(n2nnc3ccccc32)CC1 | -10.4 |
| Cc1ccc(-n2c(SCC(=O)Nc3ccc4c(c3)OCO4)nnc2-c2ccoc2C)cc1 | -42.2 |
| CCCCN(CC)C(=S)Nc1ccc2nc3n(c(=O)c2c1)CCCCC3 | -59 |
| CCCNc1c(NS(=O)(=O)c2ccc(OC)c(OC)c2)c(=O)oc2ccccc12 | -74.1 |
| CCN1C(=O)C(=O)N(CC(=O)N(C)CC(=O)Nc2ccccc2Cl)C1=O | 4.13 |
| CCN(CC(=O)NCc1cccs1)C(=O)COc1cccc(C(F)(F)F)c1 | -38.2 |
| CCOC(=O)c1cnc2c(C)cccc2c1Nc1ccc(N2CCOCC2)cc1 | 8.24 |
| COc1ccccc1NC(=O)C1CCOC1=O (stereo not drawn) | 15.4 |
| Cc1cc(Nc2nnnn2-c2ccccc2)n(-c2ccccc2)n1 | -21.8 |
| COc1ccc(C(=O)NNC(=O)CN2CCC(n3nnc4cc(F)ccc43)CC2)cc1 | -18.4 |
| COc1cccc(OC)c1C(=O)Nc1c(C(=O)N2CCN(c3ccccn3)CC2)oc2ccccc12 | -61.6 |
| O=C(O)CCSc1nnnn1-c1ccccc1 | -1.42 |
| O=C(CCCn1c(=S)[nH]c2ccsc2c1=O)Nc1ccc2c(c1)OCO2 | 17.2 |
| COc1ccc(OCCn2c(=N)n(CCO)c3ccccc32)cc1.Cl | -24.2 |
